The subject of assay [1] is RAW-Dual. The experiment in a line: NF-kB SEAP reporter activity, fold change vs agonist alone; cytotoxicity flag (confluency mask): cytotoxic (confluency <70% of control); higher = enhanced NF-kB activity. The method, boiled down: (§1)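 After 50 nL of library stock was delivered by pin tool to RAW-Dual macrophages (50,000 cells/well, DMEM, 384-well plates), a PRR agonist was added 1 h later and the plates were kept at 37 °C, 5% CO2. Twenty hours later, IRF was read from supernatant by QuantiLuc luminescence and NF-κB by QuantiBlue absorbance at 620 nm. Reporter activity is stated as fold change over agonist-alone wells. Wells with IncuCyte confluency under 70% of agonist controls in both mask sets were counted as cytotoxic.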

Assay [2] concerns RAW-Dual. The experiment in a line: NF-kB SEAP reporter activity, fold change vs agonist alone; higher = enhanced NF-kB activity. The method, boiled down:
as §1

The test system of assay [3] is RAW-Dual. The experiment in a line: NF-kB SEAP reporter activity, fold change vs agonist alone; cytotoxicity flag (confluency mask): not cytotoxic; higher = enhanced NF-kB activity. The gist of the method:
as §1

Setting [4] is: agonist: ODN 1826 (TLR9) 0.5 ug/mL.
Where [5] appears, read: agonist: Pam2CSK4 (TLR2/6) 0.1 ug/mL.
Setting [6] is: agonist: Pam3CSK4 (TLR2/1) 0.1 ug/mL.
Setting [7] is: library stock concentration (final ~1000-fold dilution): 10 mM, cytotoxicity flag (confluency mask): not cytotoxic, agonist: Imiquimod (TLR7) […].
Setting [8] is: library stock concentration (final ~1000-fold dilution): 10 mM, cytotoxicity flag (confluency mask): not cytotoxic, agonist: MPLA (TLR4) […].
[9] abbreviates: library stock concentration (final ~1000-fold dilution): 10 mM, cytotoxicity flag (confluency mask): cytotoxic (confluency <70% of control), agonist: Imiquimod (TLR7) […].
Where [10] appears, read: library stock concentration (final ~1000-fold dilution): 10 mM, cytotoxicity flag (confluency mask): cytotoxic (confluency <70% of control), agonist: MPLA (TLR4) […].
[11] abbreviates: library stock concentration (final ~1000-fold dilution): 2 mM, cytotoxicity flag (confluency mask): not cytotoxic, agonist: Imiquimod (TLR7) […].
Setting [12] is: library stock concentration (final ~1000-fold dilution): 2 mM, cytotoxicity flag (confluency mask): not cytotoxic, agonist: MPLA (TLR4) […].

Whole data set: some 2,900 compounds, median “NF-kB SEAP reporter activity, fold change vs agonist alone” near 0.99, cut for the highest 2% near 2.6. The sample as a whole holds a higher share of the highest values than the screen did.

The values below come from the supplement of paper PMC10037445.

On to `Cc1cnc(Nc2ccc(OCCN3CCCC3)cc2)nc1Nc1cccc(S(=O)(=O)NC(C)(C)C)c1` (library stock concentration (final ~1000-fold dilution): 10 mM), for which the “NF-kB SEAP reporter activity” value came out at 4.34 in the assay with RAW-Dual [1] (agonist: LPS (TLR4) 0.1 ug/mL), 1.22 in the assay with RAW-Dual [1] (setting [4]), 2.05 with RAW-Dual [1] (setting [5]) and 3.55 in the assay with RAW-Dual [1] (setting [6]).

In the case of `C=CC(=O)Nc1cccc(Sc2nc(Nc3ccc(N4CCN(C)CC4)cc3)ncc2Cl)c1`, the “NF-kB SEAP reporter activity” value is 0.33 in the assay with RAW-Dual [2] (setting [7]) and 0.408 in the assay on RAW-Dual [2] (setting [8]).

In the case of `C=CC(=O)Nc1cccc(Sc2nc(Nc3ccc(N4CCN(C)CC4)cc3)ncc2Cl)c1` (library stock concentration (final ~1000-fold dilution): 10 mM), the “NF-kB SEAP reporter activity” value in the assay on RAW-Dual [3] (agonist: LPS (TLR4) 0.1 ug/mL) came to 0.254; in the assay on RAW-Dual [3] (setting [4]), 0.205; with RAW-Dual [3] (setting [5]), 0.0814; in the assay with RAW-Dual [3] (setting [6]) it was 0.268.

Take `Cc1cnc(Nc2ccc(N3CCN(C)CC3)cc2)nc1Nc1cccc(S(=O)(=O)NC(C)(C)C)c1` (library stock concentration (final ~1000-fold dilution): 10 mM): the “NF-kB SEAP reporter activity” value in the assay with RAW-Dual [3] (agonist: LPS (TLR4) 0.1 ug/mL) worked out at 7; in the assay on RAW-Dual [3] (setting [4]), 0.913; in the assay with RAW-Dual [3] (setting [5]) it was 2.15; with RAW-Dual [3] (setting [6]) it was 0.84.

With `CCN(CC)CCOc1ccc(Nc2ncc3cc(-c4c(Cl)cccc4Cl)c(=O)n(C)c3n2)cc1`, the “NF-kB SEAP reporter activity” value in the assay on RAW-Dual [2] (setting [9]) stood at 0.492; in the assay with RAW-Dual [2] (setting [10]), 0.332.

On to `Cc1cnc(Nc2ccc(OCCN3CCCC3)cc2)nc1Nc1cccc(S(=O)(=O)NC(C)(C)C)c1`, for which the results for the “NF-kB SEAP reporter activity” value in the assay on RAW-Dual [2] (setting [9]) and in the assay on RAW-Dual [2] (setting [10]) were 3.13 and 2.73, respectively.

On to `Cc1cnc(Nc2ccc(N3CCN(C)CC3)cc2)nc1Nc1cccc(S(=O)(=O)NC(C)(C)C)c1`, for which the “NF-kB SEAP reporter activity” value in the assay with RAW-Dual [2] (setting [7]) came out at 1.01; in the assay with RAW-Dual [2] (setting [8]), 0.945.

On to `C=CCn1c(=O)c2cnc(Nc3ccc(N4CCN(C)CC4)cc3)nc2n1-c1cccc(C(C)(C)O)n1` (library stock concentration (final ~1000-fold dilution): 10 mM), for which the “NF-kB SEAP reporter activity” value came out at 0.933 with RAW-Dual [1] (agonist: LPS (TLR4) 0.1 ug/mL), 0.203 in the assay with RAW-Dual [1] (setting [4]), 0.914 in the assay with RAW-Dual [1] (setting [5]) and 1.07 in the assay with RAW-Dual [1] (setting [6]).

With `C=CC(=O)Nc1cccc(Nc2nc(Nc3ccc(OCCOC)cc3)ncc2F)c1`, the “NF-kB SEAP reporter activity” value in the assay on RAW-Dual [2] (setting [7]) turned out to be 1.11; with RAW-Dual [2] (setting [8]), 1.69.

Turning to `c1ccc(C(c2ccccc2)N2CCN(Cc3ccc4c(c3)OCO4)CC2)cc1`, the results for the “NF-kB SEAP reporter activity” value in the assay on RAW-Dual [2] (setting [7]) and with RAW-Dual [2] (setting [8]) were 1.19 and 0.686, respectively.

With `c1ccc(C(c2ccccc2)N2CCN(Cc3ccc4c(c3)OCO4)CC2)cc1` (library stock concentration (final ~1000-fold dilution): 10 mM), the “NF-kB SEAP reporter activity” value with RAW-Dual [3] (agonist: LPS (TLR4) 0.1 ug/mL) was 0.717; in the assay on RAW-Dual [3] (setting [4]) it was 0.728; with RAW-Dual [3] (setting [5]), 1.38; in the assay with RAW-Dual [3] (setting [6]) it was 0.699.

As for `O=c1ncnc2[nH][nH]cc1-2`, the results for the “NF-kB SEAP reporter activity” value with RAW-Dual [2] (setting [7]) and in the assay on RAW-Dual [2] (setting [8]) were 0.925 and 1.08, respectively.

With `O=c1ncnc2[nH][nH]cc1-2` (library stock concentration (final ~1000-fold dilution): 10 mM), the “NF-kB SEAP reporter activity” value in the assay on RAW-Dual [3] (agonist: LPS (TLR4) 0.1 ug/mL) was 0.941; with RAW-Dual [3] (setting [4]), 1.03; in the assay with RAW-Dual [3] (setting [5]) it was 1.06; in the assay on RAW-Dual [3] (setting [6]), 1.16.

For `C=C(C)C1CCC2(C)CCC3(C)C(CCC4C5(C)CCC(O)C(C)(C)C5CCC43C)C12` (centres undefined), the “NF-kB SEAP reporter activity” value was 1 in the assay on RAW-Dual [2] (setting [11]) and 1.05 with RAW-Dual [2] (setting [12]).

Regarding `C=C(C)C1CCC2(C)CCC3(C)C(CCC4C5(C)CCC(O)C(C)(C)C5CCC43C)C12` (centres undefined) (library stock concentration (final ~1000-fold dilution): 2 mM), the “NF-kB SEAP reporter activity” value came out at 1.25 with RAW-Dual [3] (agonist: LPS (TLR4) 0.1 ug/mL), 0.949 in the assay on RAW-Dual [3] (setting [4]), 1.06 in the assay on RAW-Dual [3] (setting [5]) and 0.917 with RAW-Dual [3] (setting [6]).

On to `CC(C)COCC(CN(Cc1ccccc1)c1ccccc1)N1CCCC1.Cl.O` (centres undefined) (library stock concentration (final ~1000-fold dilution): 10 mM), for which the “NF-kB SEAP reporter activity” value with RAW-Dual [1] (agonist: LPS (TLR4) 0.1 ug/mL) was 0.71; in the assay on RAW-Dual [1] (setting [4]), 1.2; in the assay on RAW-Dual [1] (setting [5]), 0.673; with RAW-Dual [1] (setting [6]) it was 1.09.

As for `CC(C)COCC(CN(Cc1ccccc1)c1ccccc1)N1CCCC1.Cl.O` (centres undefined), the “NF-kB SEAP reporter activity” value with RAW-Dual [2] (setting [9]) turned out to be 0.745; in the assay with RAW-Dual [2] (setting [10]), 1.24.

As for `CC(Oc1ccc2[nH]nc(/C=C/c3cnn(CCO)c3)c2c1)c1c(Cl)cncc1Cl` (centres undefined), the “NF-kB SEAP reporter activity” value in the assay with RAW-Dual [2] (setting [9]) turned out to be 0.251; in the assay with RAW-Dual [2] (setting [10]), 0.215.

As for `CC(Oc1ccc2[nH]nc(/C=C/c3cnn(CCO)c3)c2c1)c1c(Cl)cncc1Cl` (centres undefined) (library stock concentration (final ~1000-fold dilution): 10 mM), the “NF-kB SEAP reporter activity” value amounted to 0.225 in the assay with RAW-Dual [1] (agonist: LPS (TLR4) 0.1 ug/mL), 0.187 with RAW-Dual [1] (setting [4]), 0.0607 in the assay with RAW-Dual [1] (setting [5]) and 0.139 with RAW-Dual [1] (setting [6]).

As to `CC1(c2nc3c(C(N)=O)cccc3[nH]2)CCCN1` (centres undefined), the figures for the “NF-kB SEAP reporter activity” value in the assay on RAW-Dual [2] (setting [7]) and with RAW-Dual [2] (setting [8]) were 1.05 and 0.99, respectively.

Consider `CC1(c2nc3c(C(N)=O)cccc3[nH]2)CCCN1` (centres undefined) (library stock concentration (final ~1000-fold dilution): 10 mM), for which the “NF-kB SEAP reporter activity” value in the assay on RAW-Dual [3] (agonist: LPS (TLR4) 0.1 ug/mL) is 1.14; in the assay with RAW-Dual [3] (setting [4]), 0.972; in the assay on RAW-Dual [3] (setting [5]), 0.955; with RAW-Dual [3] (setting [6]) it was 0.991.

For the molecule `C=CC(=O)Nc1cc(Nc2nccc(-n3cc(CN(C)C)c(-c4ccccc4)n3)n2)c(OC)cc1N1CCOCC1`, the “NF-kB SEAP reporter activity” value in the assay on RAW-Dual [2] (setting [11]) stood at 1.12; with RAW-Dual [2] (setting [12]) it was 1.02.

As to `C=CC(=O)Nc1cc(Nc2nccc(-n3cc(CN(C)C)c(-c4ccccc4)n3)n2)c(OC)cc1N1CCOCC1` (library stock concentration (final ~1000-fold dilution): 2 mM), the “NF-kB SEAP reporter activity” value came out at 1.37 with RAW-Dual [3] (agonist: LPS (TLR4) 0.1 ug/mL), 0.945 in the assay on RAW-Dual [3] (setting [4]), 0.927 in the assay on RAW-Dual [3] (setting [5]) and 1.01 in the assay with RAW-Dual [3] (setting [6]).

As for `Cc1ccc(Sc2cncc3sc(C(N)=O)cc23)cc1`, the “NF-kB SEAP reporter activity” value amounted to 2.48 in the assay on RAW-Dual [2] (setting [7]) and 1.93 in the assay on RAW-Dual [2] (setting [8]).

With `Cc1ccc(Sc2cncc3sc(C(N)=O)cc23)cc1` (library stock concentration (final ~1000-fold dilution): 10 mM), the “NF-kB SEAP reporter activity” value is 2.89 in the assay on RAW-Dual [3] (agonist: LPS (TLR4) 0.1 ug/mL), 2.2 in the assay with RAW-Dual [3] (setting [4]), 1.62 in the assay on RAW-Dual [3] (setting [5]) and 3.34 in the assay on RAW-Dual [3] (setting [6]).
